Screening data deposited in PubChem BioAssay by National Center for Advancing Translational Sciences (NCATS).
gsp antagonist: qHTS for Antagonists of gsp, the Etiologic Mutation Responsible for Fibrous Dysplasia/McCune-Albright Syndrome: qHTS; AID 624288, 2012; Potency, µM (top dose mostly 76.9 µM), actives largely listed as inhibitors; 340,000 compounds, 0.4% hits; gsp-mutant cells, cAMP HTRF, 30 min; calls by dose curve; cell line not stated here;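 further: intracellular cAMP measured with PDE inhibitor Ro 20-1724 present during compound exposure; nearly all actives have a fitted effect of over 65% in size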
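G418-selected cells were plated in DMEM/10% FBS for 16-24 h at 37C, then treated with compounds plus the PDE inhibitor […] (300 uM solution added) for 30 min at 37C. Intracellular cAMP was measured by HTRF after 30 min lysis at room temperature.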
RXFP1 ag: qHTS Assay for Agonists of the Relaxin Receptor RXFP1 | Relaxin receptor 1 (Homo sapiens), Q9HBX9 | HEK293T-RXFP1 cAMP TR-FRET, 30 min; response scale: percent of porcine relaxin response, buffer zero | Potency, µM (doses to about 57.5 µM), hits mostly activators | 370,000 compounds, 0.3% hits | AID 2676, 2010; active means well fitted activation curve with a large enough effect; inconclusive means small, poorly fitted or top-dose-only effect; further: nearly all actives have a fitted effect of over 60% in size
Target sequence (Q9HBX9 whole entry, looked up): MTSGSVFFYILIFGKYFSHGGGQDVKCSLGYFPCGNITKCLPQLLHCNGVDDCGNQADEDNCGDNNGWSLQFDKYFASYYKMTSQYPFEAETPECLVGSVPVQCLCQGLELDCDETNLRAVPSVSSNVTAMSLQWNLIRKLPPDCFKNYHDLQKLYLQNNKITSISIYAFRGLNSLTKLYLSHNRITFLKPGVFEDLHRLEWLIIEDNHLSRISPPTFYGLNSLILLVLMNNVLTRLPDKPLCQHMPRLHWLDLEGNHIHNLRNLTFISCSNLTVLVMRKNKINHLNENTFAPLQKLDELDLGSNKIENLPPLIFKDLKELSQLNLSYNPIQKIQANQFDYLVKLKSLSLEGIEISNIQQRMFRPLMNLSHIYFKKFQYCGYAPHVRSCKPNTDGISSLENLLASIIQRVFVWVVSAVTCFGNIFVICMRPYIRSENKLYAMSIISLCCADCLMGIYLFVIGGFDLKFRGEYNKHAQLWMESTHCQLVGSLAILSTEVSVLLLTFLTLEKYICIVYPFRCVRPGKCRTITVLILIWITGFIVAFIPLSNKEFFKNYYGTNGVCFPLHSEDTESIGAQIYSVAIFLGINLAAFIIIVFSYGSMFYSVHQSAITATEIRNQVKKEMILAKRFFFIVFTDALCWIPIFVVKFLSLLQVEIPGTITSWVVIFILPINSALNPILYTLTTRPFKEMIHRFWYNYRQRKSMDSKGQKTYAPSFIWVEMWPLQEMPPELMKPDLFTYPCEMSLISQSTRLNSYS
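HEK293T cells stably expressing RXFP1 were pretreated with the PDE4 inhibitor Ro 20174, exposed to compounds for 30 min at 37C, lysed, and cAMP was read by TR-FRET. Data normalized to buffer (basal) and 29 nM porcine relaxin (100%).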
gsp ag: qHTS for Agonist of gsp, the Etiologic Mutation Responsible for Fibrous Dysplasia/McCune-Albright Syndrome: qHTS; gsp mutant cells, cAMP HTRF, 30 min; Potency, µM (top dose mostly 76.9 µM), most hits filed as activators; 340,000 compounds, 0.13% hits; AID 624287, 2012; active means well fitted activation curve with a large enough effect; inconclusive means small, poorly fitted or top-dose-only effect, or another doubt; inactive means no such curve, though single readings can be large or run the other way; cell line not stated here;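 further: phosphodiesterase inhibitor Ro 20-1724 added with compounds to block cAMP breakdown; nearly all actives have a fitted effect of over 60% in size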
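Cells in DMEM/10% FBS with G418 were pretreated with compounds in DMSO plus […] (300 uM stock) for 30 min at 37C. cAMP was measured by HTRF (cAMP-d2 plus anti-cAMP antibody-K) after 30 min at room temperature.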
RXFP1 antagonist: qHTS Assay for Antagonists of the Relaxin Receptor RXFP1; 350,000 compounds, 0.59% hits; activity change, negative = inhibition, % at 57.5 µM; Relaxin receptor 1 (Homo sapiens), Q9HBX9; HEK293-RXFP1, relaxin-stimulated cAMP HTRF, 30 min; active compounds read low; AID 1259400, 2018;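 active means activity change of -60% or lower, but not beyond a set lower limit; inconclusive means change between -60% and -40%, or beyond the set limit; inactive means change above -40%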
Of the large screens only hits and unclear results are named; the others gave an inactive call. Only some compounds are listed: those with a hit (about 0.9% of all), similar ones and a draw of the others.

CCN1C(=O)C2(C(C(=O)c3cc4ccccc4o3)=C(O)C(=O)N2CCCN2CCOCC2)c2ccccc21 (centres undefined)	RXFP1 ag 16µM
CN(C)S(=O)(=O)c1ccc(Cl)c(NC(=O)CN2CCN(Cc3ccc4c(c3)OCO4)CC2)c1	gsp antagonist 11.2µM
CC1CN(Cc2c(O)ccc3c2oc(=O)c2ccccc23)CC(C)O1 (centres undefined)	gsp ag 28µM
COc1ccc2c(C)cc(=S)[nH]c2c1	RXFP1 ag 20µM
O=[N+]([O-])c1ccc2nc(-c3ccncc3)[nH]c2c1	gsp ag 10µM
CCOc1cc(/C=C2\CCC/C(=C\c3cc(Cl)c(O)c(OCC)c3)C2=O)cc(Cl)c1O	RXFP1 antagonist -69
COc1ccccc1NC(=O)CSc1nc2ccccc2c(=O)n1C	gsp antagonist 35.5µM
COc1ccc(CSc2nc(O)cc(=O)n2CC(C)C)cc1F	none (no result: gsp antagonist)
CCc1cc(/C(Cc2cscn2)=N\O)c(O)cc1O	none
CCOc1ccc(Cn2c(=O)sc3ccccc32)cc1	gsp ag inconclusive
O=C1CC(c2ccc(Br)cc2)c2c(ccc3ccccc23)N1 (centres undefined)	RXFP1 antagonist inconclusive (no result: gsp antagonist, gsp ag)
COCCCNC(=O)c1cc2c(=O)n3cccc(C)c3nc2n(C(C)C)c1=N	gsp ag 22µM
Cc1nc(C)c(CC(=O)N2CCc3c([nH]c4ccccc34)C2c2ccccn2)s1 (centres undefined)	RXFP1 antagonist -75
CCc1ccc2oc(-c3cc(NC(=O)c4cccnc4)cc(C)c3O)nc2c1	none (no result: gsp antagonist, gsp ag, RXFP1 antagonist)
C=CCn1c(=O)c(CCC(=O)Nc2ccc(N3CCOCC3)cc2)nc2cc(C(F)(F)F)ccc21	gsp ag inconclusive, RXFP1 antagonist -67.7
Cc1nc(SCC(=O)NC2CC2)c2c(C)c(C)sc2n1	none
Cc1cc(N)n2nc(C)c(-c3ccc(Cl)cc3)c2n1	none (no result: gsp antagonist)
CC(=O)Nc1ccc(NC(=O)C2CCC(N3C(=O)C4C5C=CC(C6CC56)C4C3=O)CC2)cc1 (centres undefined)	none
CC1=NN(c2ccccc2)C(=O)/C1=C\C=C\c1ccccc1	RXFP1 antagonist -62.8
CC(C)(CNC(=S)NCCc1ccccc1)CNC(=S)NCCc1ccccc1	gsp antagonist 35.5µM
Cc1c(C(=O)N(C)c2ccccc2)sc2nc(-c3ccc(F)cc3)cn12	none (no result: gsp antagonist, gsp ag)
CCN1CCCC1CN (centres undefined)	none (no result: gsp antagonist, RXFP1 ag, gsp ag)
CCN(CC)CCCNC(=O)CN1C(=O)COc2ccc(S(=O)(=O)N3CCC(C)CC3)cc21	none (no result: gsp antagonist, gsp ag, RXFP1 antagonist)
CC(C)c1ccc(N(C(=O)c2snc(C(N)=O)c2N)C(C(=O)NCC2CCCO2)c2ccc(N(C)C)cc2)cc1 (centres undefined)	gsp antagonist inconclusive, RXFP1 ag inconclusive, RXFP1 antagonist -74.4
O=C(c1cccc(C(F)(F)F)c1)N1CCc2c([nH]c3ccccc23)C1C(F)(F)F (centres undefined)	gsp ag inconclusive, RXFP1 antagonist -92
COc1ccc(C(=O)Nc2nnc(S(=O)(=O)N3CCN(c4ccc(F)cc4)CC3)s2)cc1	none (no result: gsp antagonist, gsp ag)
Cc1ccc(C(=O)NCC(=O)OCCOc2ccccc2Cl)cc1	RXFP1 antagonist -84
COc1ccc(C2=NOC(Cn3nc(C(=O)NCc4ccc(C)cc4)cc3-c3ccccc3)C2)cc1 (centres undefined)	none (no result: RXFP1 antagonist)
CC12CCC(C(=O)N(CSC(=S)N/N=C\c3ccccc3Cl)C1=O)C2(C)C (centres undefined)	RXFP1 antagonist -64.7
Cc1ccc(-n2c(SCc3nc(-c4ccc(Cl)cc4)no3)nnc2-c2ccncc2)cc1	none (no result: gsp antagonist, gsp ag, RXFP1 antagonist)
c1ccc(N2CC3CCc4ccccc4C3=N2)cc1 (centres undefined)	gsp ag 10µM
COCCCn1c(=N)c(C(=O)NCc2cccnc2)cc2c(=O)n3cccc(C)c3nc21	RXFP1 ag inconclusive (no result: gsp antagonist, gsp ag)
COc1cccc(-n2nnc3c(=O)n(CC(=O)NCC4CCCO4)cnc32)c1 (centres undefined)	gsp ag 11µM
O=C(Cn1cc(C(=O)C2CC2)c2ccccc21)Nc1ccc(Br)cc1	RXFP1 ag 20µM (no result: gsp antagonist, gsp ag)
CCc1ccc(NC(=O)CCC(=O)c2ccccc2)cc1	gsp antagonist 35µM
CCOC(=O)C(=O)c1csc(NC=O)n1	none (no result: gsp antagonist, RXFP1 ag, gsp ag)
CC(C)(C)c1ccc(C(=O)Nc2ccc3nc(SCC(=O)N4CCCC4)sc3c2)cc1	RXFP1 antagonist -101 (no result: gsp antagonist, gsp ag)
O=C(C1CC1)N1N=C(c2ccncc2)CC1(O)C(F)(F)F (centres undefined)	RXFP1 antagonist -62
CCC(Sc1nc2cc3c(cc2c(=O)n1CCCCCC(=O)NCc1ccc2c(c1)OCO2)OCO3)C(=O)NCCCOC (centres undefined)	RXFP1 antagonist -113 (no result: gsp antagonist, gsp ag)
COC(=O)C1CCN(C(=O)c2cc(-c3ccc(Cl)s3)nc3ccccc23)CC1	gsp antagonist 31.6µM, gsp ag inconclusive
CCOC(=O)C1=C(CC)Nc2ccccc2N=C1NC(=O)CCNC(C)=O	RXFP1 antagonist -74.6
CCn1ccc(NS(=O)(=O)c2ccc(N)cc2)nc1=O	none (no result: gsp antagonist, RXFP1 ag, gsp ag)
Cc1cc(N/N=C/c2ccc(O)c(C)c2O)nc(-c2ccccc2O)n1	gsp ag inconclusive, RXFP1 antagonist -72
O=C(O)CCN1C(=O)/C(=C/c2cn(-c3ccccc3)nc2-c2cccs2)SC1=S	gsp antagonist 35µM
CC(C(O)c1ccccc1)N(C)CCOC(c1ccccc1)c1ccccc1 (centres undefined)	none (no result: gsp antagonist, RXFP1 ag, gsp ag)
O=C(CSc1cn(CCNC(=O)c2c(F)cccc2F)c2ccccc12)Nc1ccc2c(c1)OCCO2	none (no result: gsp antagonist, gsp ag, RXFP1 antagonist)
Cc1cc(/C=N\NC(=O)COc2cccc3cccnc23)c(C)n1-c1ccc(Br)cc1	gsp ag inconclusive
CC(C)(C)c1cc(=O)[nH]c(SCc2ccccc2)n1	none
O=C(COC(=O)COc1ccc(Cl)cc1)NCCNC(=O)COC(=O)COc1ccc(Cl)cc1	RXFP1 antagonist -72
N#Cc1ccccc1OCC(=O)N1CCN(S(=O)(=O)c2ccc(Cl)cc2)CC1	none
Cc1[nH]c2ccccc2c1NC(=O)CN1CCN(c2cccc(C(F)(F)F)c2)CC1	gsp antagonist 50µM
COc1ccc(OC)c(/C=C2\SC(=S)N(NS(=O)(=O)c3ccc(C)cc3)C2=O)c1	gsp antagonist inconclusive, RXFP1 antagonist inconclusive
Cc1cccc(NC(=O)c2oc3ccccc3c2NC(=O)c2cc(=O)c3ccccc3o2)c1	none (no result: gsp antagonist, gsp ag)
Cc1cccc(CNC(=O)c2oc3c(c2C)-c2nn(Cc4ccccc4Cl)cc2CC3)c1	RXFP1 antagonist -66.1 (no result: gsp antagonist, gsp ag)
CCCCC(CC)CNC(=O)CCCc1nnc2n(CCC)c(=O)c3sccc3n12 (centres undefined)	none (no result: gsp antagonist, gsp ag, RXFP1 antagonist)
O=C(NCCOCCn1c(=O)oc2ccccc21)Nc1ccc(F)cc1	none (no result: gsp antagonist, gsp ag, RXFP1 antagonist)
Cc1ccc(CN(C)c2nc(-c3cccnc3)nc3ccccc23)o1	none
CCCCCCCCNc1ncnc2ccccc12	gsp antagonist 0.89µM
O=C(NC(=S)Nc1ccc2c(c1)OCCO2)c1ccccc1	gsp antagonist 32µM
